Measured values taken from PubChem BioAssay (NCATS).
“And” between values parts separate entries of the source, which are not always exact repeats. Identical values can stand only once. Results filed as inconclusive are left out. A call without a number means that no potency is given here. Some structures have more than one record in an assay (separate samples or runs), and their calls can disagree. The source made the active and inactive calls. Unless noted, the call rests on the fitted dose curve; in most records, active means well fitted inhibition curve with a large enough effect; inconclusive means small, poorly fitted or top-dose-only effect; inactive means flat fitted curve, though single readings scatter.

Test: P-glycoprotein substrates identified in KB-8-5-11 adenocarcinoma cell line, qHTS therapeutic library screen (AID 1346987); further: nearly all actives have a fitted effect of over 65% in size; further: potency means the concentration at half of the fitted maximal effect
Details: KB-8-5-11 (P-gp overexpressing) viability, CellTiter-Glo, 72 h; series mostly up to 44.5 µM
Method in brief: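 P-gp-mediated resistance screen: KB-8-5-11 cells treated 72 h with compounds in dose-response. CellTiter-Glo viability.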

Row | SMILES | Potency
1 | C[C@]12C/C(=C/O)C(=O)C[C@@H]1CC[C@@H]1[C@@H]2CC[C@@]2(C)[C@H]1CC[C@]2(C)O | inactive
2 | CC(=O)Nc1cc([As](=O)(O)O)ccc1O | inactive
3 | Nc1ccncc1 | inactive
4 | CCOC(=O)C1(c2ccccc2)CCN(CCC(C#N)(c2ccccc2)c2ccccc2)CC1 | 9.2 µM (active) and 15.8 µM (active)
5 | C=C1CC[C@@]2(O)[C@H]3Cc4ccc(O)c5c4[C@@]2(CCN3CC2CC2)[C@H]1O5 | inactive
6 | N[C@@H]1C[C@H]1c1ccccc1 | inactive
7 | CCN(CC)CCOC(=O)C(O)(c1ccccc1)c1ccccc1 | inactive
8 | Clc1cccc(N2CCNCC2)c1 | inactive
9 | N[C@@H](Cc1ccc(Oc2cc(I)c(O)c(I)c2)c(I)c1)C(=O)O | inactive
10 | CC(=O)[C@H]1CC[C@H]2[C@@H]3CC[C@H]4C[C@](C)(O)CC[C@]4(C)[C@H]3CC[C@]12C | inactive
11 | Oc1ccc(Cl)cc1Cc1ccccc1 | inactive
12 | Cc1cccc(C)c1NC1=NCCCS1 | inactive
13 | COc1ccccc1N1CCNCC1 | inactive
14 | O=C(O)c1ccc2[nH]cc(CCCCN3CC=C(c4ccccc4)CC3)c2c1 | inactive
15 | NCC1(CC(=O)O)CCCCC1 | inactive
16 | c1ccc(C2CC2)c(OCC2=NCCN2)c1 | inactive
17 | CCOP(=S)(OCC)Oc1cc(C)nc(C(C)C)n1 | inactive
18 | CCC1(C2=NCCN2)Cc2ccccc2O1 (centres undefined) | inactive

Row | SMILES | Potency
19 | NP(N)(=O)NC(=O)c1ccc(F)cc1 | inactive
20 | CC(C)NCC(O)c1ccccc1Cl (centres undefined) | inactive
21 | CN(C)CCc1ccc(O)cc1 | inactive
22 | N#CC(C#N)=Cc1ccc(O)c(O)c1 | inactive
23 | OCCOc1ccccc1 | inactive
24 | CC[N+]1(C)CCCC(OC(=O)C(O)(c2ccccc2)c2ccccc2)C1 (centres undefined) | inactive
25 | CN1CCN(C(=O)O[C@H]2c3nccnc3C(=O)N2c2ccc(Cl)cn2)CC1 | inactive
26 | O=c1oc2ccccc2c(O)c1C(CC(O)c1ccc(-c2ccc(Br)cc2)cc1)c1ccccc1 (centres undefined) | inactive
27 | O=[N+]([O-])c1cc([As](=O)(O)O)ccc1O | inactive
28 | C=CCN1CC[C@]23c4c5ccc(O)c4O[C@H]2C(=O)CC[C@@]3(O)[C@H]1C5 | inactive
29 | CCCC1CCCCN1 (centres undefined) | inactive
30 | FC(F)(F)c1cccc(C2=CCN(CCc3ccc4ccccc4c3)CC2)c1 | inactive
31 | Cc1ccc2c(c1)C1CN(C)CCC1N2 (centres undefined) | inactive
32 | CC1NCCOC1c1ccccc1 (centres undefined) | inactive
33 | C#CCN(C)[C@H](C)Cc1ccccc1 | inactive
34 | COc1ccc(Cc2nccc3cc(OC)c(OC)cc23)cc1OC | 880 nM (active) and inactive
35 | NN=C(N)N | inactive

Test: Natriuretic polypeptide receptor (hNpr1) antagonism - Pilot counterscreen GloSensor control cell line (AID 1347045; calls by dose curve)
Details: HEK293 cGMP GloSensor cells, SNP-stimulated luminescence, 20 min; series mostly up to 38.3 µM
Method in brief: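 This counterscreen uses HEK293 cells expressing the GIP/pGS-40F cGMP biosensor. Compound-treated cells are challenged with 50 uM sodium nitroprusside, and the luciferase signal is compared before and after stimulation.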

Row | SMILES | Potency
36 | Nc1ccncc1 | inactive
37 | CC(=O)[C@H]1CC[C@H]2[C@@H]3CC[C@H]4C[C@](C)(O)CC[C@]4(C)[C@H]3CC[C@]12C | inactive
38 | Cc1cccc(C)c1NC1=NCCCS1 | inactive
39 | COc1ccccc1N1CCNCC1 | inactive
40 | NCC1(CC(=O)O)CCCCC1 | inactive
41 | c1ccc(C2CC2)c(OCC2=NCCN2)c1 | inactive
42 | CCC1(C2=NCCN2)Cc2ccccc2O1 (centres undefined) | inactive
43 | N#CC(C#N)=Cc1ccc(O)c(O)c1 | inactive
44 | NN=C(N)N | inactive
